PubChem BioAssay
Also: test concentration not given here.

Assay: A549 cell viability effects, profiling panel, calcein-AM fluorescence, 48 h, basal (AID 1162)
Details: higher = more signal
For COc1cc(NN2C(C(O)C3CCCCC3)C=CC3C(=O)N(c4ccccc4)C(=O)C32)cc(OC)c1OC (stereo unspecified), the z-score was -0.278. For O=C(NCC(O)CO)[C@@]1(CCS(=O)(=O)c2ccccc2)COC(c2ccc(OCCCO)cc2)=N1 (stereo partly specified), the z-score was -0.696. Molecule NCCCCCNC(=O)[C@@H]1C[C@@H]2C(=O)N3CCC[C@H]3C(=O)N2[C@@H]1c1ccc(O)cc1 has a z-score of 0.389. For CCCNC(=O)[C@@]1(Sc2ccc(C)cc2)CC(=O)N(C2CCCCC2)[C@@H]1c1ccc(CO)cc1I, the z-score was 0.14. For COC(=O)C1=CC(CCCO)=CC(C)N(Cc2cccc(OC(F)(F)F)c2)C=C1C(=O)OC (stereo unspecified), the z-score was 1.35. C=CCC(OC(C)=O)[C@@H]1[C@@H](N(Cc2ccc(-c3ccccc3)cc2)C(=O)c2ccc(C)cc2)c2cc(OCCCO)ccc2N1C(=O)Cc1ccc2ccccc2c1 (stereo partly specified) gave a z-score of 1.35. With CCCCCCCCCCC(O)C1C=CC2C(=O)N(c3ccccc3)C(=O)C2N1Nc1ccccc1F (stereo unspecified) the z-score was 0.059. CCOC(=O)C[C@H]1[C@H](OC(=O)c2ccc(-c3ccccc3)cc2)[C@@H](NC(=O)Cc2ccc(OC)cc2)c2cc(OCCCO)ccc2N1C(=O)Cc1ccc(OC)cc1 gave a z-score of 0.368. In the case of Cc1ccccc1C(O)C1C=CC2C(=O)NC(=O)C2N1Nc1ccc(Cl)cc1Cl (stereo unspecified), the z-score is reported as -0.235. COCCOC(=O)N1C(=O)[C@@]2(c3cc(C#CCC(C(=O)OC)C(=O)OC)ccc31)[C@H](c1ccc(OCCO)cc1)N1[C@H](c3ccccc3)[C@H](c3ccccc3)OC(=O)[C@H]1[C@@H]2C(=O)Nc1nc2ccccc2s1 showed a z-score of 0.705. Work on O=C1C[C@@](C(=O)NCC(F)(F)F)(c2ccc([N+](=O)[O-])cc2)[C@@H](c2ccc(CO)cc2)N1CC12CC3CC(CC(C3)C1)C2 yielded a z-score of -1.8. Work on CCOC(=O)C[C@H]1[C@H](OC(=O)c2ccccc2-c2ccccc2)[C@@H](NC(=O)c2ccc3ccccc3n2)c2cc(OCCCO)ccc2N1C(=O)c1ccccc1 yielded a z-score of 0.198. Molecule COCCOC(=O)N1C(=O)[C@@]2(c3cc(C#CCNC(N)=O)ccc31)[C@H](c1ccc(O)cc1)N1[C@H](c3ccccc3)[C@H](c3ccccc3)OC(=O)[C@H]1[C@@H]2C(=O)N1CCN(c2ncccn2)CC1 has a z-score of -0.652. In the case of C=CC[C@H](OC(=O)Nc1ccc(SC)cc1)c1ccc(OCCO)cc1, the z-score is reported as -0.542. Molecule C[C@]1(C(=O)O)c2ccccc2C(=O)N(Cc2ccc(OC(F)(F)F)cc2)[C@H]1c1ccc(CO)cc1 has a z-score of 0.0055. For CN(C)CCCCCCNC(=O)[C@@H]1C[C@@H]2C(=O)N[C@@H](CCCCN)C(=O)N2[C@@H]1c1ccc(O)cc1, the z-score was 1.4. CC(C)C(=C=CC[C@@H](O)c1cccc(OCCO)c1)C[C@@H](O)c1ccccn1 showed a z-score of -0.171. In the case of CCOC(=O)C1=CC[C@@H](c2ccccc2)N(S(=O)(=O)c2ccc(C)cc2)[C@H]1c1cccc(OC)c1, the z-score is reported as -0.716. In the case of CC(C)=CCCC(C)=CC(O)C1C=CC2C(=O)N(c3ccccc3)C(=O)C2N1Nc1ccccc1F (stereo unspecified), the z-score is reported as 0.154. For C=CCC(OC(C)=O)[C@@H]1[C@@H](N(Cc2ccc(-c3cccc(C(F)(F)F)c3)o2)C(=O)Cc2ccc(OC)cc2)c2cc(OCCCO)ccc2N1C(=O)Cc1ccc2ccccc2c1 (stereo partly specified), the z-score was 0.553. NC(=O)NCC#Cc1ccc2c(c1)[C@]1(C(=O)N2)[C@H](C(=O)N2CCN(c3ncccn3)CC2)[C@H]2C(=O)O[C@H](c3ccccc3)[C@H](c3ccccc3)N2[C@@H]1c1ccc(OCCO)cc1 showed a z-score of 0.0404. In the case of COCCOC(=O)N1C(=O)[C@@]2(c3cc(C#CC4=CCCCC4)ccc31)[C@H](c1ccc(O)cc1)N1[C@H](c3ccccc3)[C@H](c3ccccc3)OC(=O)[C@H]1[C@@H]2C(=O)NC[C@H](O)c1ccccc1, the z-score is reported as -0.309. Work on COCC(=C=CC[C@@H](O)c1cccc(OCCO)c1)CCO yielded a z-score of 0.611. Work on Cc1ccc(S[C@]2(C(=O)NC(C)C)CC(=O)N(C(C)C)[C@@H]2c2ccc(CO)cc2I)cc1 yielded a z-score of 0.931. For O=C1O[C@H](c2ccccc2)[C@H](c2ccccc2)N2[C@H]1[C@@H](C(=O)N1CCCCCCC1)[C@]1(C(=O)Nc3ccc(C#CC4(O)CCCCCC4)cc31)[C@H]2c1ccc(O)cc1, the z-score was 0.792.

Assay: adipocyte viability effects, profiling panel, cell-based, 3T3-L1 adipocytes, calcein-AM fluorescence, 48 h, basal (AID 1163)
Details: 3T3-L1 adipocytes viability, higher = more signal
COCC(=C=CC[C@H](O)c1cccc(OCCO)c1)C[C@H](O)COCc1ccccc1 gave a z-score of -0.48. Work on C=CCOC(=O)[C@H]1[C@@H]2C(=O)O[C@@H](c3ccccc3)[C@@H](c3ccccc3)N2[C@@H](c2ccc(OCCOC(=O)[C@H]3C[C@H]4C(=O)N[C@@H](CCCCNC(C)=O)C(=O)N4[C@H]3c3cccc(OCCO)c3)cc2)[C@]12C(=O)Nc1ccc(I)cc12 yielded a z-score of 1.5. For Cc1c(NC(=O)/C(C#N)=C/c2ccccc2Cl)c(=O)n(-c2ccccc2)n1C, the z-score was 0.228. In the case of C=C(C(=O)CC[C@@H](OC(=O)c1ccccc1-c1ccccc1C(=O)O)c1ccccc1OCCO)C(C)C, the z-score is reported as 0.707. With COc1ccc([Si](C)(C)[C@@H]2[C@@H](CC(=O)N3Cc4ccccc4C[C@H]3CO)O[C@]3(C(=O)N(Cc4ccc(N5CCC5=O)cc4)c4ccccc43)[C@H]2C)cc1 the z-score was 0.233. Molecule C=C[C@@H](OC)[C@H](OC(=O)Nc1ccc(OC)cc1)c1ccc(OC)c(O)c1 has a z-score of 0.605. For CCOC(=O)C1=CCC(c2ccco2)N(S(=O)(=O)c2ccc(C)cc2)C1 (stereo unspecified), the z-score was 0.279. Molecule C=CCNC(=O)[C@H]1[C@@H]2C(=O)O[C@@H](c3ccccc3)[C@@H](c3ccccc3)N2[C@@H](c2ccc(OCCO)cc2)[C@]12C(=O)N(C(=O)OCCOC)c1ccc(C#Cc3ccc(OC)cc3)cc12 has a z-score of 1.44. CN1C=C(C(=O)OCCS(C)(=O)=O)C(C(=O)OCCS(C)(=O)=O)=CC(c2ccc(CO)cc2)=CC1c1cccs1 (stereo unspecified) gave a z-score of -0.72. With COC(=O)C1N=C(c2ccc(OCCCO)cc2)N(c2ccccc2)O1 (stereo unspecified) the z-score was 1.16. CC(C)N1CC=CC23O[C@@H]4/C=C\CCCOC(=O)C4[C@H]2C(=O)N(CCCCCCO)[C@@H]3C1=O (stereo partly specified) showed a z-score of -0.377. COc1cc(NN2C(C(O)C3CCCCC3)C=CC3C(=O)N(c4ccccc4)C(=O)C32)cc(OC)c1OC (stereo unspecified) gave a z-score of 0.0809. O=C(NCC(O)CO)[C@@]1(CCS(=O)(=O)c2ccccc2)COC(c2ccc(OCCCO)cc2)=N1 (stereo partly specified) showed a z-score of -0.0875. With NCCCCCNC(=O)[C@@H]1C[C@@H]2C(=O)N3CCC[C@H]3C(=O)N2[C@@H]1c1ccc(O)cc1 the z-score was 0.485. With CCCNC(=O)[C@@]1(Sc2ccc(C)cc2)CC(=O)N(C2CCCCC2)[C@@H]1c1ccc(CO)cc1I the z-score was 0.53. COC(=O)C1=CC(CCCO)=CC(C)N(Cc2cccc(OC(F)(F)F)c2)C=C1C(=O)OC (stereo unspecified) gave a z-score of 0.0937. Molecule C=CCC(OC(C)=O)[C@@H]1[C@@H](N(Cc2ccc(-c3ccccc3)cc2)C(=O)c2ccc(C)cc2)c2cc(OCCCO)ccc2N1C(=O)Cc1ccc2ccccc2c1 (stereo partly specified) has a z-score of 0.844. CCCCCCCCCCC(O)C1C=CC2C(=O)N(c3ccccc3)C(=O)C2N1Nc1ccccc1F (stereo unspecified) gave a z-score of -0.849. Molecule CCOC(=O)C[C@H]1[C@H](OC(=O)c2ccc(-c3ccccc3)cc2)[C@@H](NC(=O)Cc2ccc(OC)cc2)c2cc(OCCCO)ccc2N1C(=O)Cc1ccc(OC)cc1 has a z-score of 0.0052. Cc1ccccc1C(O)C1C=CC2C(=O)NC(=O)C2N1Nc1ccc(Cl)cc1Cl (stereo unspecified) showed a z-score of -0.636. Work on COCCOC(=O)N1C(=O)[C@@]2(c3cc(C#CCC(C(=O)OC)C(=O)OC)ccc31)[C@H](c1ccc(OCCO)cc1)N1[C@H](c3ccccc3)[C@H](c3ccccc3)OC(=O)[C@H]1[C@@H]2C(=O)Nc1nc2ccccc2s1 yielded a z-score of 0.694. Molecule O=C1C[C@@](C(=O)NCC(F)(F)F)(c2ccc([N+](=O)[O-])cc2)[C@@H](c2ccc(CO)cc2)N1CC12CC3CC(CC(C3)C1)C2 has a z-score of 1.4. CCOC(=O)C[C@H]1[C@H](OC(=O)c2ccccc2-c2ccccc2)[C@@H](NC(=O)c2ccc3ccccc3n2)c2cc(OCCCO)ccc2N1C(=O)c1ccccc1 gave a z-score of 0.197. Work on COCCOC(=O)N1C(=O)[C@@]2(c3cc(C#CCNC(N)=O)ccc31)[C@H](c1ccc(O)cc1)N1[C@H](c3ccccc3)[C@H](c3ccccc3)OC(=O)[C@H]1[C@@H]2C(=O)N1CCN(c2ncccn2)CC1 yielded a z-score of -0.901. Molecule C=CC[C@H](OC(=O)Nc1ccc(SC)cc1)c1ccc(OCCO)cc1 has a z-score of -0.228. In the case of C[C@]1(C(=O)O)c2ccccc2C(=O)N(Cc2ccc(OC(F)(F)F)cc2)[C@H]1c1ccc(CO)cc1, the z-score is reported as 0.755. For CN(C)CCCCCCNC(=O)[C@@H]1C[C@@H]2C(=O)N[C@@H](CCCCN)C(=O)N2[C@@H]1c1ccc(O)cc1, the z-score was 0.576. Molecule CC(C)C(=C=CC[C@@H](O)c1cccc(OCCO)c1)C[C@@H](O)c1ccccn1 has a z-score of -0.142. Work on CCOC(=O)C1=CC[C@@H](c2ccccc2)N(S(=O)(=O)c2ccc(C)cc2)[C@H]1c1cccc(OC)c1 yielded a z-score of -1.41. Molecule CC(C)=CCCC(C)=CC(O)C1C=CC2C(=O)N(c3ccccc3)C(=O)C2N1Nc1ccccc1F (stereo unspecified) has a z-score of 0.0094. C=CCC(OC(C)=O)[C@@H]1[C@@H](N(Cc2ccc(-c3cccc(C(F)(F)F)c3)o2)C(=O)Cc2ccc(OC)cc2)c2cc(OCCCO)ccc2N1C(=O)Cc1ccc2ccccc2c1 (stereo partly specified) gave a z-score of 1.78. With NC(=O)NCC#Cc1ccc2c(c1)[C@]1(C(=O)N2)[C@H](C(=O)N2CCN(c3ncccn3)CC2)[C@H]2C(=O)O[C@H](c3ccccc3)[C@H](c3ccccc3)N2[C@@H]1c1ccc(OCCO)cc1 the z-score was -0.33. In the case of COCCOC(=O)N1C(=O)[C@@]2(c3cc(C#CC4=CCCCC4)ccc31)[C@H](c1ccc(O)cc1)N1[C@H](c3ccccc3)[C@H](c3ccccc3)OC(=O)[C@H]1[C@@H]2C(=O)NC[C@H](O)c1ccccc1, the z-score is reported as -0.539. Molecule COCC(=C=CC[C@@H](O)c1cccc(OCCO)c1)CCO has a z-score of 0.314. Cc1ccc(S[C@]2(C(=O)NC(C)C)CC(=O)N(C(C)C)[C@@H]2c2ccc(CO)cc2I)cc1 gave a z-score of -0.134. With O=C1O[C@H](c2ccccc2)[C@H](c2ccccc2)N2[C@H]1[C@@H](C(=O)N1CCCCCCC1)[C@]1(C(=O)Nc3ccc(C#CC4(O)CCCCCC4)cc31)[C@H]2c1ccc(O)cc1 the z-score was -0.597.
